For 23 molecules, Potency and activity change, negative = inhibition results are on record in PubChem BioAssay (NCATS).

Where “and” joins values, the source holds several entries; their conditions need not be identical. Identical values can stand only once. Inconclusive results are not listed. Unmarked numbers belong to inactive results. Calls of active or inactive are those of the source. The call rests on the fitted dose curve; in most records, active means well fitted inhibition curve with a large enough effect; inconclusive means small, poorly fitted or top-dose-only effect; inactive means no such curve, though single readings can be large or run the other way.
On the % scale 0 is the no-effect control and ±100 the full control effect; potency means the concentration at half of the fitted maximal effect.

The first assay is described as follows: qHTS assay to identify inhibitors of the type 1 interferon - major histocompatibility complex class I in skeletal muscle: Counter screen cell viability and HiBit confirmation (AID 1347412). Further: nearly all actives have a fitted effect of over 60% in size. As to conditions: iHSKM muscle cells + IFN-b, HiBiT or CellTiter-Glo, 24 h; HiBiT. From the text:
Assay Submitter (PI): Travis B. Kinder Ph.D. & James Inglese Ph.D. Assay Development and Screening Technology Laboratory (ADST) National Center for Advancing Translational Sciences (NCATS), Rockville, MD National Institute of Health (NIH), Bethesda, Maryland Idiopathic inflammatory myopathies, collectively referred to as myositis, are a group of rare autoimmune diseases characterized by skeletal muscle inflammation, weakness, and usually accompanied by systemic pathologies of the skin, lungs, or vasculature. Current immunosuppressive therapies and glucocorticoids are often not curative and are accompanied by harsh side effects, especially in children with juvenile myositis. We initiated a drug repurposing and development program to identify more targeted, less toxic therapeutics to treat myositis. Although its cause is not known, muscle from a subset of patients have an abundance of the inflammatory type 1 interferon (IFN) and a down-stream product major histocompatibility complex class I (MHC class I), which are both thought to contribute to damage and weakness. We conducted quantitative high throughput screening on 6,576 compounds (4,679 unique) through a series of cell-based assays to identify those that inhibit the IFN-stimulated expression of MHC class I in muscle precursor cells (myoblasts). The compound identification and evaluation strategy utilized a primary screen with reporter-tagged MHC class I in genome-engineered myoblasts, ATP content counter screen for viability, HLA-ABC immunofluorescence secondary screen, and HLA-B RT-qPCR tertiary screen. The primary screen utilized CRISPR/Cas9 genome-engineering of immortalized human myoblasts, C25cl48, where a pro-luminescent reporter HiBit was fused to the C-terminus of endogenous MHC class I allele HLA-B*08:01 (HLA-B HiBit myoblasts). HiBit is an 11 amino acid fragment of NanoLuc luminescent reporter (Promega Corporation), and when complexed to the larger LgBit fragment, the reconstituted enzyme produces light in the presence of furimazine substrate (Schwinn et al., 2018). Briefly, HLA-B HiBit myoblasts were plated into 1536-well plates, treated with 4.0 ng/ml human IFN-beta and 650 inhibitory compounds identified from primary screening in a 12-point, 1:3 titration with a high final concentration of 46 uM. Compounds were pinned into duplicate plates, with one for HiBit confirmation and one for ATP content viability assay. After 24 hrs of treatment, cells were assayed by either Nano-Glo HiBiT Lytic Detection System (Promega) or CellTiter Glo (Promega), and luminescence measured by a ViewLux 1430 Ultra HTS (Perkin Elmer). References: Schwinn MK, Machleidt T, Zimmerman K, Eggers CT, Dixon AS, Hurst R, Hall MP, Encell LP, Binkowski BF, Wood K V. 2018. CRISPR-Mediated Tagging of Endogenous Proteins with a Luminescent Peptide. ACS Chem Biol 13:467-474. doi:10.1021/acschembio.7b00549
PROTOCOL TABLE (as described by Inglese et al., 2007) SEQUENCE No. (e.g., 1, 2, 3, etc.); […] (e.g., Cells, Incubation, Reagent, etc.); VALUE; DESCRIPTION 1a; Cells; 5 uL; Use a Multidrop Combi (Thermo Scientific) to seed 300 cells/well into 16 Greiner 1536 well white/solid bottom, high base, TC plates in 5 ul/well of iHSKM growth medium (GM) without dexamethasone into columns 1+2. Add metal lids with gas-exchange holes 1b; Cells; 5 uL; Use a Multidrop Combi (Thermo Scientific) to seed 300 cells/well into 16 Greiner 1536 well white/solid bottom, high base, TC plates in 5 ul/well of iHSKM GM without dexamethasone + 4 ng/ml IFN-b into columns 3 - 48. Add metal lids with gas-exchange holes 2; Incubate; 1 hr; Incubate at 37 C, 5% CO2, 95% RH 3; Compounds; 23 nl; Use Pin Tool (Wako) to transfer DMSO control, 92 uM final digitonin cytotoxic control, ruxolitinib IFN-b inhibitor control [High Concentration = 80 uM final, 16-pt, 1:2 in duplicate], and library compounds in DMSO. […]
In the case of `CCc1c(-c2ccccc2C)nc2c(C#N)c[nH]n2c1=O`, the Potency was 1.4 µM (active) and 787 nM (active).
In the case of `NC(=O)c1cnc2[nH]ccc2c1NC1C2CC3C[C@H]1CC(O)(C3)C2` (stereo partly specified), the Potency was 2.22 µM (active).
For the molecule `COc1cc2c(NC3CCN(C4CCCCC4)CC3)nc(N3CCCN(C(C)C)CC3)nc2cc1OCCCN1CCCCC1`, the Potency is 17.6 µM (active).
Turning to `CCS(=O)(=O)Nc1ccc(Oc2ccc(F)cc2F)c(-c2cn(C)c(=O)c3[nH]ccc23)c1`, the Potency is 0.0557 µM (active).
In the case of `CN(C)CCN1C(=O)c2cccc3cc(NC(N)=O)cc(c23)C1=O`, the Potency was 17.6 µM (active).
Turning to `COC1CCC(N2C(=O)CNc3ncc(-c4ccc(C(C)(C)O)nc4)nc32)CC1` (stereo unspecified), the Potency was 11.1 µM (active).
Turning to `CC[C@@]1(O)C(=O)OCc2c1cc1n(c2=O)Cc2c-1nc1cc(F)c(C)c3c1c2[C@@H](N)CC3`, the Potency was 0.313 µM (active).
Turning to `O=C(/C=C/c1ccc(CN(CCO)CCc2c[nH]c3ccccc23)cc1)NO`, the Potency is 0.198 µM (active).
Consider `Cc1ncsc1-c1ccc([C@H](C)NC(=O)[C@@H]2C[C@@H](O)CN2C(=O)[C@@H](NC(=O)COCCCOCCNC(=O)C[C@@H]2N=C(c3ccc(Cl)cc3)c3c(sc(C)c3C)-n3c(C)nnc32)C(C)(C)C)cc1`, for which the Potency was 0.394 µM (active).
`O=C(/C=C/C#Cc1cccc(NS(=O)(=O)c2ccccc2)c1)NO`: the Potency was 6.25 µM (active).
With `COC(=O)c1ccc([C@H]2c3[nH]c4ccccc4c3C[C@H](C(=O)OC)N2C(=O)CCl)cc1`, the Potency was 0.496 µM (active).
The same measure, in the same setting: then `Cc1[nH]c(/C=C2\C(=O)Nc3ccc(S(=O)(=O)Cc4c(Cl)cccc4Cl)cc32)c(C)c1C(=O)N1CCC[C@@H]1CN1CCCC1`, with 22.2 µM (active).
Still for that read-out and setting: with `C[C@@]12C(=O)OC(=O)[C@]1(C)[C@H]1CC[C@@H]2O1` the figure was 27.9 µM (active); with `Cc1cc(-n2c(=O)ccc3cnc4[nH]ccc4c32)ccc1F`, 3.52 µM (active); with `C[C@H](NC(=O)/C(C#N)=C/c1cccc(Br)n1)c1ccccc1`, 7.01 µM (active).

Still in this assay, the particulars now being: iHSKM muscle cells + IFN-b, HiBiT or CellTiter-Glo, 24 h; HiBiT; at 45.9 µM (top of the series).
Regarding `CN(C)CCOc1ccc(-c2nc(-c3ccc4c(c3)CC/C4=N\O)c(-c3ccncc3)[nH]2)cc1`, the activity change, negative = inhibition is 24.4%.
With `C=C1/C(=C\C=C2/CCC[C@]3(C)[C@@H]([C@H](C)CCCC(C)(C)O)CC[C@@H]23)C[C@@H](O)C[C@@H]1O`, the activity change, negative = inhibition was -12.1%.
The same measure, in the same setting: then `CC/C(=C(/c1ccc(O)cc1)c1ccc(OCCNC)cc1)c1ccccc1`, with -7.57%; and `COc1cc2c3c(n(CCCNCCO)c(=O)c2cc1OC)-c1cc2c(cc1C3=O)OCO2`, with -14.1%.

Staying with this assay, now noted: iHSKM muscle cells + IFN-b, HiBiT or CellTiter-Glo, 24 h; Viability.
Turning to `COc1cc2c(NC3CCN(C4CCCCC4)CC3)nc(N3CCCN(C(C)C)CC3)nc2cc1OCCCN1CCCCC1`, the Potency was 24.9 µM (active).
For `CCCc1cc(C(=O)N[C@H](Cc2ccc(-c3cccc(OC(F)(F)F)c3)nc2)C(=O)N[C@@H]2CCNC2)sc1C`, the Potency was 35.2 µM (active).
Regarding `COC(=O)c1ccc([C@H]2c3[nH]c4ccccc4c3C[C@H](C(=O)OC)N2C(=O)CCl)cc1`, the Potency is 0.787 µM (active).
Consider `C[C@@]12C(=O)OC(=O)[C@]1(C)[C@H]1CC[C@@H]2O1`, for which the Potency is 14 µM (active).

The same assay, now with this note: iHSKM muscle cells + IFN-b, HiBiT or CellTiter-Glo, 24 h; Viability; at 45.9 µM (top of the series).
In the case of `CCc1c(-c2ccccc2C)nc2c(C#N)c[nH]n2c1=O`, the activity change, negative = inhibition is 16.2% and -8.52%.
On the same count and under the same terms, then `NC(=O)c1cnc2[nH]ccc2c1NC1C2CC3C[C@H]1CC(O)(C3)C2` (stereo partly specified), with -16.1%.
In the case of `CCS(=O)(=O)Nc1ccc(Oc2ccc(F)cc2F)c(-c2cn(C)c(=O)c3[nH]ccc23)c1`, the activity change, negative = inhibition was -28.2%.
In the case of `CN(C)CCN1C(=O)c2cccc3cc(NC(N)=O)cc(c23)C1=O`, the activity change, negative = inhibition was -14%.
In the case of `Cn1cc(-c2ccc(-c3cncc(Cl)c3N3CCC4(CCNC4=O)CC3)cc2)cn1`, the activity change, negative = inhibition was -3.23%.
The same measure, in the same setting: with `COC1CCC(N2C(=O)CNc3ncc(-c4ccc(C(C)(C)O)nc4)nc32)CC1` (stereo unspecified) the figure was -5.62%; with `CC[C@@]1(O)C(=O)OCc2c1cc1n(c2=O)Cc2c-1nc1cc(F)c(C)c3c1c2[C@@H](N)CC3`, -10.9%.
Still for that read-out and setting: with `CN(C)CCOc1ccc(-c2nc(-c3ccc4c(c3)CC/C4=N\O)c(-c3ccncc3)[nH]2)cc1` the figure was -15.1%.
The same measure, in the same setting: then `O=C(/C=C/c1ccc(CN(CCO)CCc2c[nH]c3ccccc23)cc1)NO`, with -12.6%.
`Cc1c(C(=O)Nc2ccc(Oc3ccnc4[nH]cc(-c5ccccc5)c34)c(F)c2)c(=O)n(-c2ccc(F)cc2)n1C`: the activity change, negative = inhibition is -7.02%.
For `Cc1ncsc1-c1ccc([C@H](C)NC(=O)[C@@H]2C[C@@H](O)CN2C(=O)[C@@H](NC(=O)COCCCOCCNC(=O)C[C@@H]2N=C(c3ccc(Cl)cc3)c3c(sc(C)c3C)-n3c(C)nnc32)C(C)(C)C)cc1`, the activity change, negative = inhibition was -12.4%.
For the molecule `O=C(/C=C/C#Cc1cccc(NS(=O)(=O)c2ccccc2)c1)NO`, the activity change, negative = inhibition is -1.87%.
Regarding `C=C1/C(=C\C=C2/CCC[C@]3(C)[C@@H]([C@H](C)CCCC(C)(C)O)CC[C@@H]23)C[C@@H](O)C[C@@H]1O`, the activity change, negative = inhibition was -5.56%.
Turning to `COc1cc(N2CCN(C)CC2)ccc1Nc1ncc2c(n1)N(C)c1ccccc1C(=O)N2C`, the activity change, negative = inhibition was 22.1%.
The same measure, in the same setting: with `CC/C(=C(/c1ccc(O)cc1)c1ccc(OCCNC)cc1)c1ccccc1` the figure was -19.4%; with `Cc1cc(-n2c(=O)ccc3cnc4[nH]ccc4c32)ccc1F`, 5.99%.
Same read-out and setting: then `C[C@H](NC(=O)/C(C#N)=C/c1cccc(Br)n1)c1ccccc1`, with 17%; and `COc1cc2c3c(n(CCCNCCO)c(=O)c2cc1OC)-c1cc2c(cc1C3=O)OCO2`, with -9.73%.
